Assay results published in PubChem BioAssay (Tox21).
Records with an inconclusive call do not appear. Calls of active or inactive are those of the source. Unless noted, the call rests on the fitted dose curve; in most records, active means well fitted curve in the direction sought with a large enough effect in the repeat runs; inconclusive means weak or mixed curves; inactive means no such curve, though single readings can be large; an effect the other way counts as inactive or inconclusive.

How the values were obtained:
[1] = qHTS assay to identify aromatase inhibitors - cell viability counter screen (AID 743084);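 further: cells stimulated with testosterone during compound exposure; nearly all actives have a fitted effect of over 55% in size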; further: potency means the concentration at half of the fitted maximal effect
[2] = qHTS assay to identify small molecule that activate the aryl hydrocarbon receptor (AhR) signaling pathway - cell viability counter screen (AID 743086);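 further: HepG2 liver cells carrying the AhR DRE luciferase reporter; series mostly up to about 70 µM; nearly all actives have a fitted effect of over 45% in size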
In short: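 Cytotoxicity counter screen: CellTiter-Fluor signal (30 min, 37 C) in 4000 HepG2 cells/well carrying the DRE-luciferase reporter, following 24 h compound exposure at 37 C.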

[3] = target: Peroxisome proliferator-activated receptor gamma (Homo sapiens) (UniProt P37231); experiment: qHTS assay to identify small molecule agonists of the peroxisome proliferator-activated receptor gamma (PPARg) signaling pathway (AID 743094; active means well fitted activation curve with a large enough effect in the signal ratio in the repeat runs, not every such curve was filed as active; the % refers to the signal ratio)
In short: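 Cells from the PPARg UAS-bla HEK293H line are plated and incubated 5 h at 37C. Compounds in DMSO are pinned in and left 17 h at 37C. LiveBLAzer B/G substrate is then added for 1 h at room temperature before fluorescence is measured.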

[4] = qHTS assay for small molecule agonists of the antioxidant response element (ARE) signaling pathway (AID 743202; active means well fitted activation curve with a large enough effect in the signal ratio in the repeat runs, not every such curve was filed as active; the % refers to the signal ratio; further: potency means the concentration at half of the fitted maximal effect)
In short: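 After 16 hours of compound treatment at 37 C, HepG2 cells with a stably integrated ARE-driven beta-lactamase reporter were loaded 2 hours at room temperature with LiveBLAzer B/G FRET substrate and fluorescence intensity measured.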

[5] = qHTS assay for small molecule agonists of the antioxidant response element (ARE) signaling pathway - cell viability counter screen (AID 743203; calls by dose curve; further: nearly all actives have a fitted effect of over 55% in size)
In short: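 Cytotoxicity was tested in parallel with the ARE reporter screen. ARE-bla HepG2 cells were exposed to compounds for 16 hrs, and viability was taken from CellTiter-Glo luminescence.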

[6] = qHTS assay for small molecule activators of the heat shock response signaling pathway - cell viability counter screen (AID 743209); further: nearly all actives have a fitted effect of over 50% in size
In short: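 Cytotoxicity counter screen run in parallel with the HSE beta-lactamase reporter, using the same wells. HeLa HSE-bla cells received compound for 5 h at 37 C; ATP-based CellTiter-Glo luminescence was measured after 30 min at room temperature.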

[7] = qHTS assay for small molecule activators of the heat shock response signaling pathway (AID 743210; active means well fitted activation curve with a large enough effect in the signal ratio in the repeat runs, with a control signal flat, not every such curve was filed as active; the % refers to the signal ratio; further: series mostly up to about 63 µM)
In short: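 Compound exposure lasted 5 h at 37 C in HeLa cells carrying a heat-shock-element-driven beta-lactamase reporter. Read-out: fluorescence intensity after 2.5 h room-temperature loading with LiveBLAzer B/G FRET substrate.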

[8] = target: Peroxisome proliferator-activated receptor delta (Homo sapiens) (UniProt Q03181); experiment: qHTS assay to identify small molecule agonists of the peroxisome proliferator-activated receptor delta (PPARd) signaling pathway (AID 743212; calls by dose curve)
In short: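 Beta-lactamase reporter readout: a ratiometric FRET signal from the LiveBLAzer substrate after 2 h at room temperature. Compound exposure at 37 °C in PPARδ-bla HEK293H cells driven by an upstream activator sequence.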

[9] = qHTS assay to identify small molecule antagonists of the peroxisome proliferator-activated receptor delta (PPARd) signaling pathway - cell viability counter screen (AID 743213); further: nearly all actives have a fitted effect of over 50% in size
In short: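 PPARd-bla HEK293H cells (3000/well) got compound plus 300 nM L165041 agonist for 17 h at 37 C. Viability in the same wells came from CellTiter-Glo luminescence after 30 min at room temperature.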

[10] = qHTS assay to identify small molecule agonists of the farnesoid-X-receptor (FXR) signaling pathway - cell viability counter screen (AID 743218); further: nearly all actives have a fitted effect of over 45% in size
In short: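 Cells were seeded, left 5 h at 37 C and 5% CO2, then dosed with compound in DMSO for 16 h. After the beta-lactamase FRET read, CellTiter-Glo was added and luminescence measured 30 min later.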

[11] = qHTS assay to identify small molecule antagonists of the farnesoid-X-receptor (FXR) signaling pathway - cell viability counter screen (AID 743221; active means well fitted cell-killing curve with a large enough effect in the repeat runs, not every such curve was filed as active; further: nearly all actives have a fitted effect of over 50% in size)
In short: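 Cytotoxicity is taken from ATP luminescence (CellTiter-Glo, 30 min, room temperature) in FXR-bla HEK 293T cells previously incubated 16 h at 37 C with compound and chenodeoxycholic acid at 50 uM final.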

[12] = target: Vitamin D3 receptor (Homo sapiens) (UniProt P11473); experiment: qHTS assay to identify small molecule agonists of the vitamin D receptor (VDR) signaling pathway (AID 743222; calls by dose curve)
In short: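 Cells carrying a VDR-driven beta-lactamase reporter are seeded at 2,000 per well and rested 4 h. Compounds in DMSO are added for 16 h at 37C, and FRET substrate fluorescence is measured after 2 h at room temperature.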

[13] = qHTS assay to identify small molecule agonists of the peroxisome proliferator-activated receptor delta (PPARd) signaling pathway - cell viability counter screen (AID 743211); further: nearly all actives have a fitted effect of over 55% in size
In short: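 Tox21 library compounds, delivered in DMSO, were incubated 17 h with PPARd-bla HEK293H cells; cytotoxicity was taken from CellTiter-Glo luminescence read 30 min after reagent addition.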

[14] = target: Peroxisome proliferator-activated receptor delta (Homo sapiens) (UniProt Q03181); experiment: qHTS assay to identify small molecule antagonists of the peroxisome proliferator-activated receptor delta (PPARd) signaling pathway (AID 743215; active means well fitted inhibition curve with a large enough effect in the signal ratio in the repeat runs, not every such curve was filed as active; the % refers to the signal ratio;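 further: cells stimulated with agonist L165041 at 300 nM final during compound exposure; series mostly up to about 62 µM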)
In short: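 Cells: HEK293H with a UAS-driven beta-lactamase reporter responsive to PPARd. Compounds were co-added with L165041 (300 nM, final) and incubated 17 h at 37 C before a 2 h room-temperature FRET substrate step and fluorescence reading.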

[15] = target: Bile acid receptor (Homo sapiens) (UniProt Q96RI1); experiment: qHTS assay to identify small molecule antagonists of the farnesoid-X-receptor (FXR) signaling pathway (AID 743217; active means well fitted inhibition curve with a large enough effect in the signal ratio in the repeat runs, not every such curve was filed as active; the % refers to the signal ratio)
In short: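 Cells carrying a UAS-driven beta-lactamase reporter (GeneBLAzer FXR-UAS-bla HEK 293T) were plated and rested 5 h at 37 °C. Compounds in DMSO were added alongside chenodeoxycholic acid agonist at 50 uM final and left 16 h at 37 °C before FRET substrate readout.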

[16] = target: Bile acid receptor (Homo sapiens) (UniProt Q96RI1); experiment: qHTS assay to identify small molecule agonists of the farnesoid-X-receptor (FXR) signaling pathway (AID 743220; active means well fitted activation curve with a large enough effect in the signal ratio in the repeat runs, not every such curve was filed as active; the % refers to the signal ratio)
In short: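 FXR-UAS-bla HEK 293T cells carrying a UAS-driven beta-lactamase reporter were plated for 5 h at 37C/5% CO2, then exposed to DMSO-dissolved Tox21 10K compounds for 16 h at 37C. A LiveBLAzer B/G FRET substrate was loaded for 2 h at room temperature before fluorescence reading.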

[17] = target: Peroxisome proliferator-activated receptor gamma (Homo sapiens) (UniProt P37231); experiment: qHTS assay to identify small molecule antagonists of the peroxisome proliferator-activated receptor gamma (PPARg) signaling pathway (AID 743191; calls by dose curve; further: series mostly up to about 63 µM; nearly all actives have a fitted effect of over 30% in size)
In short: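 Beta-lactamase reporter under UAS control in HEK293H PPARg-bla cells; compound treatment 17 h at 37C. Read-out: fluorescence intensity after 1 h room-temperature incubation with LiveBLAzer B/G FRET substrate.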

[18] = qHTS assay to identify small molecule antagonists of the peroxisome proliferator-activated receptor gamma (PPARg) signaling pathway - cell viability counter screen (AID 743194); further: nearly all actives have a fitted effect of over 55% in size
In short: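 Viability was measured as CellTiter-Glo luminescence in GeneBLAzer PPARg UAS-bla HEK293H cells. These cells had been exposed 17 h at 37 C to compounds together with rosiglitazone at 50 nM final, with the beta-lactamase readout taken in the same wells.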

[19] = target: Vitamin D3 receptor (Homo sapiens) (UniProt P11473); experiment: qHTS assay to identify small molecule antagonists of the vitamin D receptor (VDR) signaling pathway (AID 743223; active means well fitted inhibition curve with a large enough effect in the signal ratio in the repeat runs, not every such curve was filed as active; the % refers to the signal ratio)
In short: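 Quantitative HTS in VDR-bla reporter cells stimulated with 1alpha,25-dihydroxyvitamin D3, 3 nM final. Compound exposure 16 h, 37C, 5% CO2. Read-out: beta-lactamase FRET substrate fluorescence, 2 h RT.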

[20] = target: Aryl hydrocarbon receptor (Homo sapiens) (UniProt P35869); experiment: qHTS assay to identify small molecule that activate the aryl hydrocarbon receptor (AhR) signaling pathway (AID 743085);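 further: HG2L7.5c1 human HepG2 liver cells with stably integrated DRE-driven firefly reporter; series mostly up to about 70 µM; nearly all actives have a fitted effect of over 15% in size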
In short: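 A multiplexed format paired cell viability (CellTiter-Fluor fluorescence) with AhR-dependent luciferase output (ONE-Glo luminescence) in the same wells of HepG2 DRE-luc cells after 24 h compound exposure at 37C.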

Measured: Potency

Chain of Bile acid receptor (Homo sapiens) (Q96RI1 whole entry, looked up): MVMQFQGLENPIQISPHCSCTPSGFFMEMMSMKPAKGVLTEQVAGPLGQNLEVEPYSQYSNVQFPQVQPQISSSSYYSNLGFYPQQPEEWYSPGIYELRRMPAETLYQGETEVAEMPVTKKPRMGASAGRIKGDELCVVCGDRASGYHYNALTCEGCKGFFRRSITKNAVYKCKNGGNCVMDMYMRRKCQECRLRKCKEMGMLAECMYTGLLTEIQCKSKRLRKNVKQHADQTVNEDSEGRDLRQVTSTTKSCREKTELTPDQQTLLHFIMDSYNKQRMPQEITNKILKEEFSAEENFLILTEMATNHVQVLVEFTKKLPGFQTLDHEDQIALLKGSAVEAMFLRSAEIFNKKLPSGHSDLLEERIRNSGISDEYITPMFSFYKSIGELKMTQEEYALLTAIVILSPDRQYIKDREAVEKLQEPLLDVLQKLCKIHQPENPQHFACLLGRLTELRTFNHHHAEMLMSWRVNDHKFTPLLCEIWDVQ
Chain of Peroxisome proliferator-activated receptor gamma (Homo sapiens) (P37231 whole entry, looked up): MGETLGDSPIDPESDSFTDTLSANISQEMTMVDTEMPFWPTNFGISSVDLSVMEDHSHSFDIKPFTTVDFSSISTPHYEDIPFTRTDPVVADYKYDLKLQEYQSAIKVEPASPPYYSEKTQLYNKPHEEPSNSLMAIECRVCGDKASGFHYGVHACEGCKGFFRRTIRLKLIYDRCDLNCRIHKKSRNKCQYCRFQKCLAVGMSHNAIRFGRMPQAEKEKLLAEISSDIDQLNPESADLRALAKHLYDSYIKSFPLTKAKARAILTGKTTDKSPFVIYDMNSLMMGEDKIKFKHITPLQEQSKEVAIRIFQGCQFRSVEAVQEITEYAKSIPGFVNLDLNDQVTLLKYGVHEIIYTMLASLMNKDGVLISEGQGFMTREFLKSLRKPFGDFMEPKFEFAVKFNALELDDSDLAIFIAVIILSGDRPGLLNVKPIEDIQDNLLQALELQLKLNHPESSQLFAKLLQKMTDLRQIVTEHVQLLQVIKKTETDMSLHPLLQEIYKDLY
Chain of Peroxisome proliferator-activated receptor delta (Homo sapiens) (Q03181 whole entry, looked up): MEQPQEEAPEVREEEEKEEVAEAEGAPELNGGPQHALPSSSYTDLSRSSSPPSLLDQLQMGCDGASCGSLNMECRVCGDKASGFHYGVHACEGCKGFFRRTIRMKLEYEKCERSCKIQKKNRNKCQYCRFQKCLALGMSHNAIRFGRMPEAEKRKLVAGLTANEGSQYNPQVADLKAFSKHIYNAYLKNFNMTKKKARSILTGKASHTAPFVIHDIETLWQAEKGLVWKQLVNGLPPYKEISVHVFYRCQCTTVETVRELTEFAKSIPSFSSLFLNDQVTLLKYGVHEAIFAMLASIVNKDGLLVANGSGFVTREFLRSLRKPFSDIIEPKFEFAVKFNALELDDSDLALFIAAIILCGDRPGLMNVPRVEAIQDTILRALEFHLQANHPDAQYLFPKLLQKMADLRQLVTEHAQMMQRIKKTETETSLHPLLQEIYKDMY
Chain of Vitamin D3 receptor (Homo sapiens) (P11473 whole entry, looked up): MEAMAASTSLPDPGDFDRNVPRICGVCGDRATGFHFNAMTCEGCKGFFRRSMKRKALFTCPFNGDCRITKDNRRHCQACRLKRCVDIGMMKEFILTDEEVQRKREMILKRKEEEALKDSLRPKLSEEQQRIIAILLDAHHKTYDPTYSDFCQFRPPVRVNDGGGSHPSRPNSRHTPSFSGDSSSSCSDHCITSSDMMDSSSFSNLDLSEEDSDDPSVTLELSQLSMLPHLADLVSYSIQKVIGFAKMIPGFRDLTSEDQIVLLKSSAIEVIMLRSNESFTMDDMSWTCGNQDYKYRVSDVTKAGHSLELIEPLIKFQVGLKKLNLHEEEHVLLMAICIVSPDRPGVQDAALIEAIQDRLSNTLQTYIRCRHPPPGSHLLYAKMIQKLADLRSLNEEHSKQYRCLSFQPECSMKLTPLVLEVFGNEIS
Chain of Aryl hydrocarbon receptor (Homo sapiens) (P35869 whole entry, looked up): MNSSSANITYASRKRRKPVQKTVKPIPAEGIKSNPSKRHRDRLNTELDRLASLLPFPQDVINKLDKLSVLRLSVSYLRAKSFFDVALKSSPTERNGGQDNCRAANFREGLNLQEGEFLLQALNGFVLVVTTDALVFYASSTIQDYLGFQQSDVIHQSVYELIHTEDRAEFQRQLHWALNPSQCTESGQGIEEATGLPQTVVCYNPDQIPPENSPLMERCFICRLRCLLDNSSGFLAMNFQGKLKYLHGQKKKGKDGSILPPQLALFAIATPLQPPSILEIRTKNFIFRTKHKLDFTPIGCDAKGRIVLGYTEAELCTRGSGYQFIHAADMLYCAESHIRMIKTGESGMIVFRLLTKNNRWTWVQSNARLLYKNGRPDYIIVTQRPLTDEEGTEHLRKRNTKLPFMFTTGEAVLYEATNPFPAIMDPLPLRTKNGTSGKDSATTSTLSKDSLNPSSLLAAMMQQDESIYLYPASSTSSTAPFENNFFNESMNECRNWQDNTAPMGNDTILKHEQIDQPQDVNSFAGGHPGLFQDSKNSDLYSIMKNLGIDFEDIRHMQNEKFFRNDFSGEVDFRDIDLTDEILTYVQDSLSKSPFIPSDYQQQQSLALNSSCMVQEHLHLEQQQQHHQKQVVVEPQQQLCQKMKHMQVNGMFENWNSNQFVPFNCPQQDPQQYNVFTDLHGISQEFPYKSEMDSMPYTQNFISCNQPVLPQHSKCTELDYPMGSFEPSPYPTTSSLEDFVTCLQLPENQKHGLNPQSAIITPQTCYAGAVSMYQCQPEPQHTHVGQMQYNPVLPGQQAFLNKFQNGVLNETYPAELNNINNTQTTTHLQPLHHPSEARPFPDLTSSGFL

Oc1ccccc1Cc1ccccc1O
active: [4] 38.6 µM
not listed: [13] | [14] | [15] | [16] | [17] | [18] | [19] | [20]
inactive: all other assays above

O=C(c1ccc2c(c1)C(=O)OC2=O)c1ccc2c(c1)C(=O)OC2=O
not listed: [17] | [18] | [19] | [20]
inactive: all other assays above

CC(=O)N1CCN(c2ccc(O)cc2)CC1
inactive: [17] | [18] | [5] | [6] | [7] | [13] | [9] | [10] | [11]

O=S(=O)(O)c1cc(O)ccc1O
inactive: [18] | [5] | [6] | [7] | [13] | [8] | [9] | [14] | [11] | [12] | [19]

CC(C)COC(=O)/C=C/c1ccccc1
not listed: [1] | [3] | [9] | [15] | [17] | [19]
inactive: all other assays above

Nc1ccc(C(=O)OCC(O)CO)cc1 (configuration not stated)
inactive: [17] | [18] | [4] | [5] | [6] | [7] | [13] | [11] | [12] | [19]

c1ccc(CNc2ncnc3nc[nH]c23)cc1
inactive: [2] | [18] | [4] | [5] | [6] | [7] | [10] | [11] | [12] | [19]

CCCCCC(=O)OCC
not listed: [4] | [8] | [13] | [14] | [15] | [17] | [20]
inactive: all other assays above

Cc1ccc(S(=O)(=O)NC(=O)NC2CCCCCCC2)cc1
inactive: [1] | [2] | [18] | [4] | [5] | [6] | [7] | [9] | [11] | [12] | [19]

CC(=O)OC(C)(C)Cc1ccccc1
not listed: [1] | [3] | [4] | [17] | [19] | [20]
inactive: all other assays above

O=C(O)c1ccc(OCCN2CCCCC2)cc1
not listed: [1] | [2] | [3] | [15] | [16] | [17] | [20]
inactive: all other assays above

Cc1cccc(NC(=S)N(C)C)c1
not listed: [1] | [3] | [7] | [9] | [15] | [17] | [20]
inactive: all other assays above

Nc1c(NC/C=C\COc2cc(CN3CCCCC3)ccn2)c(=O)c1=O
active: [1] 13.3 µM
not listed: [2] | [4] | [12] | [17] | [20]
inactive: all other assays above

CCC(C)(CCC(C)C)C(=O)[O-].CCC(C)(CCC(C)C)C(=O)[O-].[Zn+2] (configuration not stated)
inactive: [2] | [4] | [5] | [6] | [13] | [8] | [14] | [10] | [11] | [12]

COc1cc([N+](=O)[O-])ccc1N
not listed: [1] | [2] | [10] | [17] | [18] | [19]
inactive: all other assays above

O=C(CN1CCN(Cc2ccc3c(c2)OCO3)CC1)N1c2ccccc2Sc2ccccc21
inactive: [1] | [18] | [5] | [6] | [7] | [13] | [9] | [10] | [11] | [12]

CC(=O)OC[C@H]1O[C@@H](OC(C)=O)[C@H](OC(C)=O)[C@@H]1OC(C)=O
not listed: [1] | [2] | [3] | [4] | [8] | [9] | [17] | [20]
inactive: all other assays above

CC(=O)OCCCc1ccccc1
not listed: [3] | [4] | [12] | [16] | [17] | [19] | [20]
inactive: all other assays above

Cc1nc2n(c(=O)c1CCN1CCC(C(=O)c3ccc(F)cc3)CC1)CCS2
not listed: [1] | [2] | [3] | [4] | [13] | [16] | [19] | [20]
inactive: all other assays above
